# Laboratory results taken from the supplement of paper PMC13380429.
# Tested on: Vero E6 infected with SARS-CoV-2
# Assay: inhibition of SARS-CoV-2 cytopathic effect; higher = more antiviral protection, active = above 15
# Details: 833.33 nM; 48 h
row,Compound,inhibition of SARS-CoV-2 cytopathic effect
1,COc1ccc2c(C(=S)N(C)CC(=O)O)cccc2c1C(F)(F)F [tolrestat],-3.61% (inactive)
2,NC(=O)c1cccc2cn(-c3ccc([C@@H]4CCCNC4)cc3)nc12 [niraparib],3.39% (inactive)
3,N#CN=C(NCCCCCCOc1ccc(Cl)cc1)Nc1ccncc1,-15% (inactive)
4,Oc1ccc(Cl)c2cccnc12 [cloxyquin],3.29% (inactive)
5,CS(=O)(=O)N(Cc1ccco1)C[C@@H](O)Cn1c2ccccc2c2ccccc21,0.77% (inactive)
6,CN=c1nc(-c2ccccc2)n(-c2ccccc2)s1,0.89% (inactive)
7,CCc1cc(-c2[nH]nc(C)c2-c2ccc3c(c2)OCCO3)c(O)cc1O,-1.82% (inactive)
8,CC(=O)Oc1c(C)cc(OCC(O)CNC(C)C)c(C)c1C (centres undefined) [metipranolol],-1.66% (inactive)
9,O=C1c2ccccc2-n2c1nc1ccccc1c2=O [tryptanthrin],0.62% (inactive)
10,Cn1cnnc1Sc1c([N+](=O)[O-])ncn1C,5% (inactive)
11,O=C(NCc1ccc(F)cc1)N1CCN2C(=O)OC(c3ccccc3)(c3ccccc3)[C@@H]2C1 (racemic),3.22% (inactive)
12,CCc1cncnc1N1CCN(Cc2nc3cc(C(F)(F)F)ccc3[nH]2)CC1,8.5% (inactive)
13,COc1ccc(CCN)cc1OC [homoveratrylamine],5.43% (inactive)
14,COc1nccnc1NS(=O)(=O)c1ccc(N)cc1 [sulfametopyrazine],-2.74% (inactive)
15,CN(C)C(=O)C(=O)c1cn(C)c2cc(Cl)c(C(=O)N3CCC(Cc4ccc(F)cc4)CC3)cc12,-2.05% (inactive)
16,CC#C[C@]1(O)CC[C@H]2[C@@H]3CCC4=CC(=O)CCC4=C3[C@@H](c3ccc(N(C)C)cc3)C[C@@]21C [mifepristone],-4.55% (inactive)
17,CCCc1c(OCCCCc2nnn[nH]2)ccc(C(C)=O)c1O [tomelukast],-8.13% (inactive)
18,C[C@H](O)[C@H](O)[C@H]1CNc2nc(N)[nH]c(=O)c2N1 [sapropterin],0.55% (inactive)
19,Cc1cc(C)n(-c2cccc([C@H](CC(=O)O)CN3CC[C@@H](CCc4ccc5c(n4)NCCC5)C3)c2)n1 [integrin-antagonist-1],0.99% (inactive)
20,CCCNCCc1ccc(NS(=O)(=O)c2ccc(OC(F)(F)F)cc2)cc1,1.93% (inactive)

row,Compound,inhibition of SARS-CoV-2 cytopathic effect
1,CCc1nc(-c2cccc(C)c2)c(-c2ccnc(NC(=O)c3ccccc3)c2)s1,-1.52% (inactive)
2,CC(C)(C)CC(=O)Nc1c(F)cc(C(=O)/N=c2\sccn2COP(=O)(O)O)cc1F,-0.94% (inactive)
3,CC[N+](CC)(CC(=O)Nc1c(C)cccc1C)Cc1ccccc1 [denatonium-benzoate],-1.56% (inactive)
4,CNCc1ccc(C)c(NC(=O)c2ccc(Nc3nc(-c4ccccc4)c4ccccc4n3)cc2)c1,-1.96% (inactive)
5,CC(CCc1ccccc1)NCC(O)c1ccc(O)c(C(N)=O)c1 (centres undefined) [labetalol],0.67% (inactive)
6,CC(C)c1cc(C(C)C)c(CC(=O)NS(=O)(=O)Oc2c(C(C)C)cccc2C(C)C)c(C(C)C)c1 [avasimibe],-2.68% (inactive)
7,CC(C)(C)NCC(O)c1cc(Cl)c(N)c(Cl)c1 (centres undefined) [clenbuterol],-0.35% (inactive)
8,O=C(O)c1ccc(N2C(=O)/C(=C/c3ccc(-c4ccc([N+](=O)[O-])cc4)o3)C=C2c2ccccc2)cc1,-6.51% (inactive)
9,CCc1cnn2c(NCc3ccc[n+]([O-])c3)cc(N3CCCC[C@H]3CCO)nc12 [dinaciclib],-9.46% (inactive)
10,CC(C)[C@H]1C(=O)N[C@@H](CCCNC(=N)N)C(=O)NCC(=O)N[C@@H](CC(=O)O)C(=O)N[C@H](Cc2ccccc2)C(=O)N1C [cilengitide],-11.1% (inactive)
11,N[C@@H](Cc1ccc(Cl)cc1)C(=O)O (racemic) [fenclonine-(+/-)],4.29% (inactive)
12,CC1=C(C(=O)O)N2C(=O)[C@@H](NC(=O)[C@H](N)c3ccccc3)[C@H]2SC1 [cephalexin],-1.01% (inactive)
13,CCOC(CN1CCN(CC(C)C(=O)c2ccccc2)CC1)c1ccccc1 (centres undefined) [eprazinone],1.64% (inactive)
14,O=C(c1ccc(F)cc1)N1CCC[C@H](c2nc(-c3ccc(F)cc3)no2)C1,0.74% (inactive)
15,O=C(NCCN1CCOCC1)c1ccc(Cl)cc1 [moclobemide],-2.19% (inactive)
16,C[C@H](N[C@@H](CCc1ccccc1)C(=O)O)C(=O)N1CCC[C@H]1C(=O)O [enalaprilat],1.61% (inactive)
17,CCN(CC)CCOc1ccccc1C(=O)CCc1ccccc1 [etafenone],0.23% (inactive)
18,COc1ccc(Cl)c(Nc2nc3ccccc3nc2NS(=O)(=O)c2cccc(NC(=O)C(C)(C)N)c2)c1 [pilaralisib],0.71% (inactive)
19,COc1ccc2c(c1)[C@]13CCCC[C@@H]1[C@H](C2)N(C)CC3 [dextromethorphan],0.81% (inactive)
